“And” between values parts separate entries of the source, which are not always exact repeats. Equal values may be shown once. The panel holds about 83,000 compounds, 20% with a hit somewhere; the sample as a whole holds those more often.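 For each line, cells grew in 96-well plates with the test compound present at a single concentration for 48 hours.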 The source made the active and inactive calls. The calls were made as follows: active = growth percent below 10; inactive = the rest.
Assays:
Assay in all cases: NCI-60 one-dose screen, 48 h (100 = growth as untreated, 0 = no growth, -100 = all killed)
Conditions in all cases: 10 µM unless noted
SR leukemia = test system: SR leukemia
RPMI-8226 leukemia = test system: RPMI-8226 leukemia
OVCAR-8 ovarian = test system: OVCAR-8 ovarian
OVCAR-5 ovarian = test system: OVCAR-5 ovarian
OVCAR-4 ovarian = test system: OVCAR-4 ovarian
SK-OV-3 ovarian = test system: SK-OV-3 ovarian
IGROV1 ovarian = test system: IGROV1 ovarian
OVCAR-3 ovarian = test system: OVCAR-3 ovarian
HS 578T breast = test system: HS 578T breast
NCI/ADR-RES ovarian = test system: NCI/ADR-RES ovarian

Measured: growth

Cn1cc(-c2cc3ncnc(Nc4ccc(CC(=O)Nc5nc(C(C)(C)C)cs5)cc4)c3s2)cn1
inactive: SR leukemia 36.2% | RPMI-8226 leukemia 38.8% | OVCAR-8 ovarian 38.1% | OVCAR-5 ovarian 84.3% | OVCAR-4 ovarian 28.2% | SK-OV-3 ovarian 26.2% | IGROV1 ovarian 12% | OVCAR-3 ovarian 62.3% | HS 578T breast 47.3% | NCI/ADR-RES ovarian 101%

COc1cc(-c2nc(-c3ccccc3)[nH]c2-c2ccnc(NCCCNS(=O)(=O)c3ccc(C(F)(F)F)cc3)n2)ccc1Cl
inactive: RPMI-8226 leukemia 12.5% and 31.6% | OVCAR-8 ovarian 53.2% and 40.2% | OVCAR-5 ovarian 103% and 84.4% | OVCAR-4 ovarian 41.6% and 39.1% | SK-OV-3 ovarian 99.5% and 55.1% | IGROV1 ovarian 59.6% and 51.8% | OVCAR-3 ovarian 33.6% and 39.6% | HS 578T breast 58.8% and 71.9% | NCI/ADR-RES ovarian 13.8% and 32.4%
9.32% (active) and 35.8% (inactive): SR leukemia

O=C(CSc1nnc(-c2ccc(Cl)cc2)n1-c1ccccc1)Nc1ccc(Cl)cc1
inactive: SR leukemia 18.6% | RPMI-8226 leukemia 31% | OVCAR-8 ovarian 31% | OVCAR-5 ovarian 37.3% | SK-OV-3 ovarian 75% | IGROV1 ovarian 23.3% | OVCAR-3 ovarian 57.5% | HS 578T breast 38.4% | NCI/ADR-RES ovarian 34.7%
active: OVCAR-4 ovarian -55.8%

CN1CCN(c2ccc(Nc3nc(NCCNC(=O)c4ccc(F)cc4)c4sccc4n3)cc2)CC1
active: SR leukemia 0.604%
inactive: RPMI-8226 leukemia 32.1% | OVCAR-8 ovarian 77.4% | OVCAR-5 ovarian 85.3% | OVCAR-4 ovarian 61.1% | SK-OV-3 ovarian 125% | IGROV1 ovarian 87.7% | OVCAR-3 ovarian 86.2% | HS 578T breast 75.6% | NCI/ADR-RES ovarian 88.5%

O=C(/C=C/c1cccc(F)c1)c1cccc(OCCCOc2cccc(C(=O)/C=C/c3cccc(F)c3)c2)c1
inactive: OVCAR-8 ovarian 67.6% | OVCAR-5 ovarian 77.8% | OVCAR-4 ovarian 75.3% | SK-OV-3 ovarian 124% | IGROV1 ovarian 36.9% | OVCAR-3 ovarian 74.9% | HS 578T breast 93.8% | NCI/ADR-RES ovarian 90.1%
active: SR leukemia 6.17% | RPMI-8226 leukemia -15.7%

C#C[C@]1(O)CC[C@H]2[C@@H]3CC=C4c5sc(Nc6ccc(C)cn6)nc5CC[C@]4(C)[C@H]3CC[C@@]21C
inactive: OVCAR-8 ovarian 25.3% | OVCAR-5 ovarian 22.2% | OVCAR-4 ovarian 42.8% | IGROV1 ovarian 29.4% | OVCAR-3 ovarian 34% | NCI/ADR-RES ovarian 20.3%
active: SR leukemia -15% | RPMI-8226 leukemia -32% | SK-OV-3 ovarian -44.8% | HS 578T breast -11.9%

O=C(CSc1nc2ccccc2c(=O)n1-c1ccc(Cl)c(Cl)c1)Nc1ccc(S(=O)(=O)Nc2ccc(Cl)nn2)cc1
inactive: SR leukemia 108% | RPMI-8226 leukemia 106% | OVCAR-8 ovarian 94% | OVCAR-5 ovarian 91.1% | OVCAR-4 ovarian 97.7% | SK-OV-3 ovarian 88.8% | IGROV1 ovarian 95.8% | OVCAR-3 ovarian 106% | HS 578T breast 91.2% | NCI/ADR-RES ovarian 99.8%

Cc1ccc2c(n1)C(=O)C(Cl)=C(Nc1ccc(C#N)cc1)C2=O
active: OVCAR-4 ovarian -98.5% | OVCAR-3 ovarian 4.24%
inactive: SR leukemia 15.3% | RPMI-8226 leukemia 55.1% | OVCAR-8 ovarian 91.5% | OVCAR-5 ovarian 106% | SK-OV-3 ovarian 106% | IGROV1 ovarian 68.4% | HS 578T breast 97.7% | NCI/ADR-RES ovarian 98%

CC(=O)Nc1nc(C)c(-c2csc(Nc3ccccc3)n2)s1
active: SR leukemia 8.83% | IGROV1 ovarian -9.74% | HS 578T breast -4.87%
inactive: RPMI-8226 leukemia 27.4% | OVCAR-8 ovarian 52.3% | OVCAR-5 ovarian 41.9% | OVCAR-4 ovarian 54.7% | SK-OV-3 ovarian 15.3% | OVCAR-3 ovarian 37.1% | NCI/ADR-RES ovarian 35.9%

O=C(/C=C/c1cccc(Br)c1)c1cccc(OCCCCOc2cccc(C(=O)/C=C/c3cccc(Br)c3)c2)c1
inactive: SR leukemia 98.5% | RPMI-8226 leukemia 56.8% | OVCAR-8 ovarian 105% | OVCAR-5 ovarian 104% | OVCAR-4 ovarian 109% | SK-OV-3 ovarian 107% | IGROV1 ovarian 101% | OVCAR-3 ovarian 105% | HS 578T breast 101% | NCI/ADR-RES ovarian 106%

NC(=O)c1c(NC(=O)c2ccc(C(F)(F)F)cc2)sc2c1CCC(=O)C2
active: SR leukemia 1.33% | RPMI-8226 leukemia -30.3% | OVCAR-8 ovarian 9.01% | OVCAR-5 ovarian 9.87% | OVCAR-4 ovarian -66.9% | OVCAR-3 ovarian -17.2% | NCI/ADR-RES ovarian 0.891%
inactive: SK-OV-3 ovarian 37.5% | IGROV1 ovarian 16.2% | HS 578T breast 19.4%

CN1CCN(c2ccc(Nc3nc(NCCCNS(=O)(=O)c4ccc(F)cc4)c4sccc4n3)cc2)CC1
active: SR leukemia 7.3%
inactive: RPMI-8226 leukemia 12.5% | OVCAR-8 ovarian 77.3% | OVCAR-5 ovarian 86.7% | OVCAR-4 ovarian 60% | SK-OV-3 ovarian 115% | IGROV1 ovarian 81.6% | OVCAR-3 ovarian 97.4% | HS 578T breast 55.6% | NCI/ADR-RES ovarian 87.8%

COc1ccc(C2CC(c3cccc(OCCCCOc4cccc(C5=NOC(c6ccc(OC)cc6)C5)c4)c3)=NO2)cc1 (stereo not given)
inactive: SR leukemia 29.9% | OVCAR-8 ovarian 93.5% | OVCAR-5 ovarian 111% | OVCAR-4 ovarian 90.3% | SK-OV-3 ovarian 106% | IGROV1 ovarian 89.6% | OVCAR-3 ovarian 96.2% | HS 578T breast 109% | NCI/ADR-RES ovarian 107%
active: RPMI-8226 leukemia -21.9%

From PubChem BioAssay (NCI)
